Experimental data: PubChem BioAssay (Tox21)
Results filed as inconclusive are left out. The source made the active and inactive calls. Calls follow the shape of the dose curve; as a rule, active = well fitted cell-killing curve with a large enough effect in the repeat runs; inconclusive = weak or mixed curves, or effect the other way; inactive = no such curve, though single readings can be large or run the other way.

assay: Caspase-3/7 induction in CHO-K1 cells by small molecules, qHTS cell viability counter screen (AID 1346979); settings: CellTiter-Fluor fluorescence, 17 h; series mostly up to 92.4 µM; activity change, negative = cytotoxicity: at the top concentration; also: nearly all actives have a fitted effect of over 35% in size
How it was run: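 CHO-K1 wt, 1,500 cells/well; 5hr pre-incubation 37C/5% CO2; compound pin transfer (DMSO); 16hr exposure; CellTiter-Fluor added, 1hr, fluorescence read.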
% is scaled to controls: 0 for no effect and ±100 for the full control effect.

| SMILES | activity change, negative = cytotoxicity |
| --- | --- |
| C[C@@H](O)C(=O)O | 5.4% (inactive) |
| CC1c2ccccc2CN1NC(=O)c1ccc(Cl)c(S(N)(=O)=O)c1 (stereo unspecified) | -0.51% [at 42.5 µM] (inactive) |
| O=C1CCC(=O)N1Cl | 9.37% (inactive) |
| CC(=O)CCC1=C(C)CCCC1(C)C | 8.86% (inactive) |
| CCOc1ccccc1OCC1CNCCO1 (stereo unspecified) | 1.4% [at 42.5 µM] (inactive) |
| COC(=O)c1cccc(Cl)c1 | 2.08% (inactive) |
| Cc1ccc2c(c1)C(=O)c1ccccc1C2=O | -7.78% (inactive) |
| C=C(C)c1cccc(C(C)(C)N=C=O)c1 | -0.473% (inactive) |
| Cc1cc(C)c(C(=O)O)c(C)c1 | 2.27% (inactive) |
| CCCSSCCC | 1.02% (inactive) |
| O=C[O][Al]([O]C=O)[O]C=O | 9.33% (inactive) |
| CC(C)Nc1ccccc1 | 12.3% (inactive) |
| C[C@H]1[C@@H](c2ccccc2)NC(=O)N1C | 12.4% (inactive) |
| O=C(O)[C@H](O)c1ccccc1 | 6.89% [at 42.5 µM] (inactive) |
| C=CCSSCCC | 7.92% (inactive) |
| CO/N=C(/C(=O)N[C@@H]1C(=O)N2C(C(=O)[O-])=C(C[n+]3ccn4ncccc43)CS[C@H]12)c1nsc(N)n1 | 12% [at 42.5 µM] (inactive) |
| CC12CCC(C1)C(C)(C)C2O (stereo unspecified) | 3.64% (inactive) |
| C/C=C(\C)C(C)=O | 5.32% (inactive) |
| CN(C)CCN(C)CCO | 4.54% (inactive) |
| C[C@]12CCC(=O)C=C1CC[C@H]1[C@@H]3CC[C@](O)(C(=O)CO)[C@@]3(C)C[C@H](O)[C@@]12F | 14% [at 42.5 µM] (inactive) |
| CC1OCCC1=O (stereo unspecified) | 4.93% (inactive) |
| C=CCCCCCCCCC(=O)OCCCC | 0.836% (inactive) |
| CN1C[C@@H]2C[C@H]1CN2c1cc2c(cc1F)c(=O)c(C(=O)O)cn2C1CC1 | -0.0368% [at 19 µM] (inactive) |
| CC1(C)CC(OC(=O)CCCCCCCCC(=O)OC2CC(C)(C)NC(C)(C)C2)CC(C)(C)N1 | -1.35% [at 19 µM] (inactive) |
| O=C1OCCO1 | 4.93% (inactive) |
| CC1CCc2c(N3CCC(O)CC3)c(F)cc3c(=O)c(C(=O)O)cn1c23 (stereo unspecified) | -1.18% [at 42.5 µM] (inactive) |
